# Screens as filed in PubChem.
# gsp ag = qHTS for Agonist of gsp, the Etiologic Mutation Responsible for Fibrous Dysplasia/McCune-Albright Syndrome: qHTS; gsp mutant cells, cAMP HTRF, 30 min; Potency, µM (highest dose often 76.9 µM), inactives show top-dose activation (cAMP increase), actives largely listed as activators; 340,000 compounds, 0.13% hits; active means well fitted activation curve with a large enough effect; inconclusive means small, poorly fitted or top-dose-only effect, or another doubt; inactive means no such curve, though single readings can be large or run the other way; cell line not stated here;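 further: phosphodiesterase inhibitor Ro 20-1724 added with compounds to block cAMP breakdown; potency means the concentration at half of the fitted maximal effect; nearly all actives have a fitted effect of over 60% in size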
#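 Cells in DMEM/10% FBS with G418 were pretreated with compounds in DMSO plus […] (300 uM stock) for 30 min at 37C. cAMP was measured by HTRF (cAMP-d2 plus anti-cAMP antibody-K) after 30 min at room temperature.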
# RXFP1 agonist = qHTS Assay for Agonists of the Relaxin Receptor RXFP1 | Relaxin receptor 1 (Homo sapiens), Q9HBX9 | HEK293T-RXFP1 cAMP TR-FRET, 30 min; response scale: percent of porcine relaxin response, buffer zero | 370,000 compounds, 0.3% hits | Potency, µM (top dose mostly 57.5 µM), without a hit: at the highest dose activation, actives largely listed as activators; further: potency means the concentration at half of the fitted maximal effect; on the % scale 0 is the no-effect control and ±100 the full control effect; nearly all actives have a fitted effect of over 60% in size
# Target sequence (Q9HBX9 whole entry, looked up): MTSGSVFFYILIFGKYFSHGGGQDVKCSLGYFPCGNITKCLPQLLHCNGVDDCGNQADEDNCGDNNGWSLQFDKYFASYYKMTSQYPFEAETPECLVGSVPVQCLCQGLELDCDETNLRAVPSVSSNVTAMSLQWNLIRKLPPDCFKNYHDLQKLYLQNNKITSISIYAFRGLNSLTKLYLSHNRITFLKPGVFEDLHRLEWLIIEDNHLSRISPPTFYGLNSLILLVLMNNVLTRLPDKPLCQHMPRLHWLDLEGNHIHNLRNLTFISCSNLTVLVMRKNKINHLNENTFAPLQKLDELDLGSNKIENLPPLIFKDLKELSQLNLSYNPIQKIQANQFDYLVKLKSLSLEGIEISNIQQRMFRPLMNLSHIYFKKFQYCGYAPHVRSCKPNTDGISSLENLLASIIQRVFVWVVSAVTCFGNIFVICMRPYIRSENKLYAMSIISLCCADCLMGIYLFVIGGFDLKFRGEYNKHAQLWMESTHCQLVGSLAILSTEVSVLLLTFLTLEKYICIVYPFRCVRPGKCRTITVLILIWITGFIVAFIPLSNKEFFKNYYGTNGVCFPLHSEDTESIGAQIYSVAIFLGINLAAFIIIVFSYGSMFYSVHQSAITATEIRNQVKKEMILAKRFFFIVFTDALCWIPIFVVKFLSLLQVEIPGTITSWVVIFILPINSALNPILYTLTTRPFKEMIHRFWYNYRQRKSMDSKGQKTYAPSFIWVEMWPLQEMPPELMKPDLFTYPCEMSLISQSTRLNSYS
#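 cAMP rise read by TR-FRET after 30 min, 37C compound exposure (up to 58 uM) in RXFP1-transfected HEK293 cells with Ro 20174 present. EC50 from Hill-equation fits, with 29 nM porcine relaxin as 100% and buffer as basal.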
# Luc counter = Counterscreen for Luciferase (Kinase-Glo TM) Inhibition; Luciferin 4-monooxygenase (Photuris pensylvanica), Q27757; Kinase-Glo luciferase, ATP luminescence, 8 min; Potency, µM (series often up to 38.3 µM), for inactives: at the top dose activity change, negative = inhibition, most hits filed as inhibitors; 200,000 compounds, 0.28% hits; AID 1379, 2008; further: potency means the concentration at half of the fitted maximal effect; on the % scale 0 is the no-effect control and ±100 the full control effect; nearly all actives have a fitted effect of over 60% in size
#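 Kinase-Glo luciferase light output from ATP and luciferin was measured with 10 uM ATP, within the enzyme's linear range. Buffer: 50 mM imidazole pH 7.2, 50 mM KCl, 7 mM MgCl2, 0.01% Tween 20, 0.05% BSA; luminescence read after 8 min at ambient temperature.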
# RXFP1 antag = qHTS Assay for Antagonists of the Relaxin Receptor RXFP1; HEK293-RXFP1, relaxin-stimulated cAMP HTRF, 30 min; stronger effect = lower value; 350,000 compounds, 0.59% hits; AID 1259400, 2018; activity change, negative = inhibition, % at 57.5 µM;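 active means activity change of -60% or lower, but not beyond a set lower limit; inconclusive means change between -60% and -40%, or beyond the set limit; inactive means change above -40%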; further: on the % scale 0 is the no-effect control and ±100 the full control effect
# miR-21 reporter = qHTS Assay for Modulators of miRNAs and/orActivators of miR-21; HeLa miR-21 FLuc reporter, luciferase, 48 h; Potency, µM (doses to about 38.3 µM), without a hit: at the highest dose activity change, positive = activation, hits mostly activators; 340,000 tested, under 10 active;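 further: % of control where 0% means no effect; miR-21 action dims this reporter so a rising signal means less miR-21 action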
#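 Luminescence from a firefly luciferase reporter carrying a miR-21 binding site downstream, stably expressed under a CMV promoter in HeLa cells that make miR-21 endogenously, reports miRNA modulation after 48 h compound exposure up to approximately 40uM final.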
# gsp antag = qHTS for Antagonists of gsp, the Etiologic Mutation Responsible for Fibrous Dysplasia/McCune-Albright Syndrome: qHTS | 340,000 compounds, 0.4% hits | Potency, µM (titrated, usually from 76.9 µM), inactives show at the top dose activity change, negative = inhibition, most hits filed as inhibitors | AID 624288, 2012 | gsp-mutant cells, cAMP HTRF, 30 min; calls by dose curve; cell line not stated here;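 further: intracellular cAMP measured with PDE inhibitor Ro 20-1724 present during compound exposure; potency means the concentration at half of the fitted maximal effect; on the % scale 0 is the no-effect control and ±100 the full control effect; nearly all actives have a fitted effect of over 65% in size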
#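 HTRF cAMP measurement after 30 min RT detection following 30 min, 37C compound treatment alongside […] (added as 300 uM solution) in G418-selected cells seeded at 2000/well and grown 16–24 h.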
# Active calls of the source: *; ? = inconclusive; . = no result shown; ! = not confirmed by another sample; [ ] = another dose, or the depositor's remark. Compounds with a hit are over-represented: about 1% of the library has one in this group of screens. Unless noted, the call rests on the fitted dose curve; in most records, active means well fitted curve in the direction sought with a large enough effect; inconclusive means small, poorly fitted or top-dose-only effect, or another doubt; inactive means no such curve, though single readings can be large; an effect the other way counts as inactive or inconclusive.
SMILES,gsp ag,RXFP1 agonist,Luc counter,RXFP1 antag,miR-21 reporter,gsp antag
O=C1C=CC(=O)C2C1C1(Cl)C(Cl)=C(Cl)C2(Cl)C1(Cl)Cl (stereo unspecified),-8.4%,.,.,-94.8*,.,-18.4%
O=C(O)c1cccc(N=Nc2c(O)[nH]c(=O)[nH]c2=O)c1,19.6%,8.9%,.,6.2,-0.5%,2.9%
C1CN2CCC1CC2,.,.,.,-8.1,.,.
CN(C)C(=O)Oc1cccc(-c2cn3cc(Cl)ccc3n2)c1,-21.1%,0.4%,-6.6%,1.9,-46.0%,-13.5%
CC[N+](CC)(CC)CC,.,1.0%,-5.7%,7.9,3.7%,35.5µM*
CCC(COC(=O)c1cc(OC)c(OC)c(OC)c1)(c1ccccc1)N(C)C (stereo unspecified),.,2.0%,0.4%,-61.5*,-8.9%,-16.1%
CCN(C(=O)CN1CC=C(c2ccccc2)CC1)c1c(N)n(Cc2ccccc2)c(=O)[nH]c1=O,7.9%[15.4 µM],-0.4%,-1.3%,-61.0*,2.0%,9.6%
ClCCN1CCCC1,.,.,.,1.9,.,.
Oc1ccc(-[n+]2c(-c3ccccc3)cc(-c3ccccc3)cc2-c2ccccc2)cc1,.,0.1%,.,.,.,50.1µM*
CN(CC(=O)Nc1cccc(F)c1)CC(=O)Nc1cccc(S(=O)(=O)N(C)c2ccccc2)c1,-0.9%[15.4 µM],.,.,-8.8,.,50.1µM*
COc1ccc(-[n+]2c(-c3ccccc3)cc(-c3ccccc3)cc2-c2ccccc2)cc1,.,0.7%,.,.,.,-20.5%
Cc1cc(C(C#N)c2ccc(Cl)cc2)c(Cl)cc1NC(=O)c1cc(I)cc(I)c1O (stereo unspecified),.,0.1%,.,-111.9*,.,?
CN(C)C(=O)Oc1ccc(-c2cn3cc(Cl)ccc3n2)cc1,5.3%,-0.5%,14.1µM*,.,-42.2%,-29.1%
CC(C)n1c(O)c(C2c3cc(Cl)ccc3Oc3[nH]c(=O)n(C(C)C)c(=O)c32)c(=O)[nH]c1=O (stereo unspecified),17.0%[15.4 µM],0.5%,.,-83.9*,?,-20.7%
O=S(=O)(NCCO)c1cc[c]([Sb])cc1,.,.,-4.2%[7.66 µM],.,.,.
CC[N+]1(CC)CCC(OC(=O)C(O)(c2ccccc2)c2ccccc2)C1 (stereo unspecified),.,.,.,9.9,.,.
N#CC(C#N)=NNc1ccc(-n2ccc(C(F)(F)F)n2)cc1,?,0.8%,.,?,?,31.6µM*
O=C1OCc2cc(N=Nc3c(O)[nH]c(=O)[nH]c3=O)ccc21,?,10µM*,.,9.1,-4.4%,13.1%
CN1C(=O)C(=Cc2ccc(N3CCCCCC3)cc2)C(=O)N(C)C1=O,-2.2%[15.4 µM],-6.8%,.,-20.2,6.9%,35.5µM*
CC[C@]1(OC(=O)CN)C(=O)OCc2c1cc1n(c2=O)Cc2cc3ccccc3nc2-1,.,.,-4.9%[7.66 µM],.,.,.
O=c1[nH]c(O)c(N=Nc2ccc([N+](=O)[O-])cc2)c(=O)[nH]1,?,14.1µM*,-3.5%,6.7,-7.1%,1.6%
CC(C)c1ccc(N=Nc2c(O)[nH]c(=O)[nH]c2=O)cc1,-68.6%,-1.4%,.,-0.3,-33.0%,-5.6%
CC[n+]1c(-c2ccccc2)c2cc(N)ccc2c2ccc(N)cc21,24.9%,.,?,-85.0*!,.,?
CC(=O)/C=C/c1ccccc1,-54.5%,.,.,14.2,.,10.3%
O=C1NC(=O)N(Cc2ccc(F)cc2)C(=O)/C1=C\c1ccc(N2CCCC2)cc1,-6.5%[15.4 µM],1.6%,.,-16.0,1.0%,2.8%
O=C(Nc1cccc(F)c1)N1CCC2(CC1)CCN(C(=O)Oc1ccccc1)CC2,.,.,0.7%,.,.,.
CC(=O)[O][Hg][c]1ccccc1,.,.,12.6µM*,-15.2,.,.
O=C(O)[C@@H]1[C@H](C(=O)O)[C@]2(Cl)C(Cl)=C(Cl)[C@@]1(Cl)C2(Cl)Cl,.,.,-5.6%[7.66 µM],.,.,.
